Bioassay records (PubChem BioAssay)
Wee1 stabilizer: Wee1 degradation inhibitors, primary screen, cell-based, HeLa, Wee1K328M-luciferase, luminescence. AID 1321, 2008. actives 1.2% (n = 220,000). reporter increase, % at 5 µM. Wee1-like protein kinase (Homo sapiens), P30291. HeLa Luc-Wee1K328M stability; 100% = proteasome inhibitor MG132 effect;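 active = activation above the mean of all tested compounds plus 3 SD, set per screening run, cut at about 8.8% in these data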;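 also: cells exposed to compound for 20 h before luminescence read; 0% = DMSO alone and 100% = MG132 at 30 µM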
Target sequence (P30291 whole entry K328M): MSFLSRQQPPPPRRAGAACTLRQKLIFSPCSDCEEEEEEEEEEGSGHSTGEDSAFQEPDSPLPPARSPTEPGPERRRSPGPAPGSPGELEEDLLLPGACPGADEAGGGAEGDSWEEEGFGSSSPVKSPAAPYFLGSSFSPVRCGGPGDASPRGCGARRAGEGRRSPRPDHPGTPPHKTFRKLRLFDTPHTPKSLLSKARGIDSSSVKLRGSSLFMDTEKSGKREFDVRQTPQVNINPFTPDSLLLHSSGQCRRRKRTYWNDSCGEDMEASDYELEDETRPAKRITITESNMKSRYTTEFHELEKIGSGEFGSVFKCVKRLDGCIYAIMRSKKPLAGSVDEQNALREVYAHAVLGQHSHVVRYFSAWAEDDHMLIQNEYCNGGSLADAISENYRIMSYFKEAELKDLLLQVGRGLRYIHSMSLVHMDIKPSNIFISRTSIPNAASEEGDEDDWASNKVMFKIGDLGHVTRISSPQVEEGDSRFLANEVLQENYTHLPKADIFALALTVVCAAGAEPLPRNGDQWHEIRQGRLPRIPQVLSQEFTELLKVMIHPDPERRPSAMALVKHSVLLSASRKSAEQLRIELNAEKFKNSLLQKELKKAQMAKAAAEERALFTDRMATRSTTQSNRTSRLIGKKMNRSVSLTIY
aSyn 5UTR inh: MLPCN primary screen, SNCA 5' untranslated region. alpha-synuclein 5'UTR reporter, inhibitor activity. inhibition, % (tested at 7.5 µM). actives 0.82% (n = 300,000). AID 1813, 2009; in the data active = inhibition above about 60%;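 also: H4 neuroglioblastoma cells stably carrying SNCA 5'UTR luciferase fusion; 0% = DMSO wells and 100% = positive control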
KLF5 inhibitor: KLF5 expression inhibitors, primary screen, DLD-1 cells, luminescence; DLD-1 KLF5 promoter-luciferase reporter; inhibition, % at 5 µM; actives 0.23% (n = 290,000); AID 1700, 2009;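 active = inhibition above a per-plate limit of that plate's mean compound inhibition plus 3 SD, cut at about 60% in these data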;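 also: 0% = DMSO wells and 100% = LY294002 at 200 µM; higher means less KLF5 promoter-driven luciferase light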
Platelet DG rel: inhibitors of platelet dense granule secretion, primary screen, cell-based, MLPCN, human platelets; human platelet-rich plasma, SFLLRN dense granule ATP release, luminescence; AID 1663, 2009; inhibition, %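 (compounds screened at 7.5 µM in platelet-rich plasma)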; actives 0.22% (n = 300,000);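 active = mean replicate score, as percent of positive control, at or above 50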
HIF act: HIF pathway transcriptional activators, primary screen, cell-based, U2OS HRE-luciferase, luminescence | U2OS HRE-luciferase reporter; normalized: DMSO 0%, desferrioxamine 100% | activation, % at 7.5 µM (by protocol) | actives 0.32% (n = 300,000) | AID 1910, 2009;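 active = mean activation of at least 10% of the iron chelator positive control signal, with at least half of replicates also reaching 10%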
An asterisk follows results filed as active; x = not tested or not shown. Hits are enriched below; roughly 2.1% of the tested compounds scored in any of these assays.

SMILES	Wee1 stabilizer	aSyn 5UTR inh	KLF5 inhibitor	Platelet DG rel	HIF act
CC1CCC(C(C)C)C(OC(=O)Cn2c(-c3ccccc3)[n+](C)c3ccccc32)C1 (centres undefined)	-1	77*	18	-11	0
Nc1nc(-c2ccccn2)nc(N)c1Cc1ccc(Cl)cc1Cl	0	30	-6	-12	15*
Cc1ncoc1C(=O)Nc1ccc2c(c1)OCCO2	1	-63	-100	66*	0
O=C(Cn1c(Cc2ccccc2)nc2ccccc21)NCc1ccc2c(c1)OCO2	0	19	1	-9	137*
C=CCn1c(SCc2c(C)noc2C)nc2ccccc2c1=O	-1	80*	58	0	0
N=C(CC1CC(=O)NC(=O)C1)C1=C(O)CCCC1=O	-2	23	-9	-8	0
CC(=O)c1ccc(Oc2ncnc3sccc23)c(CN2CCOCC2)c1	-2	17	-8	4	-1
O=C(N/N=C/c1c(O)ccc2ccccc12)c1ccc(CO)nc1	x	51	41	-2	34*
CCC(=O)NC(=S)Nc1ccc(NC(=O)c2cccc([N+](=O)[O-])c2C)cc1	0	-2	-1	6	15*
O=C(NCC1CCCO1)c1cc(-c2ccccc2)on1 (centres undefined)	3	-362	-109	-10	15*
CCc1nc2c(c(=O)c3ccccc3n2C)c(=O)n1CCc1ccc(OC)cc1	-1	74*	-1	19	0
N#Cc1ccccc1NC(=O)c1ccc2c(c1)OCCO2	x	-94	-103	-2	2
NC(=O)c1cc2c3ccccc3ccn2c1-c1ccccc1	2	113*	-12	10	1
CCN(CC)CCOc1ccc2c(c1)C(=NO)c1cc(OCCN(CC)CC)ccc1-2	8	8	4	-7	62*
COc1ccccc1NC(=O)c1ccc(NC(=O)CNC(=O)c2ccc(OC)c(OC)c2)cc1	x	7	-9	-2	0
CCCCNC(=S)NNC(=O)c1cc(-c2ccncc2)nc2ccccc12	x	7	-11	-1	-1
COc1cccc(NC(=O)c2ccc3c(c2)OCCO3)c1	x	25	48	52*	-2
CN(C)c1ccc(/C=C/c2cccc[n+]2[O-])cc1	9.9*	-101	-46	-1	2
Clc1ccc(-c2cn3c(n2)-c2ccccc2C3)cc1Cl	4	-67	-143	7	0
Cc1cc(N/C=C/C(=O)c2ccccc2)ccc1Br	x	-78	-113	10	3
CN1CCN(/N=C/c2ccc(N(c3ccccc3)c3ccccc3)cc2)CC1	2	71*	-19	3	-6
CCOc1ccc(C(=O)NC(=S)Nc2cccc(S(=O)(=O)NC3=NCCC3)c2)cc1	9.5*	111*	57	9	3
C=C(C)CNC(=S)Nc1cccc(S(=O)(=O)NC2=NCCC2)c1	2	-7	-15	4	0
CCOc1ccccc1C(=O)Nc1c[nH]c(=O)[nH]c1=O	x	62*	-32	88*	-1
C#CCOCCOCCOCCNc1nc(N2CCN(C(=O)CCCCCCCCCCNC(=O)[C@H](CCCCN)n3cc(CCCC(=O)O)nn3)CC2)nc(N2CCN(C(=O)CCCCCCCCCCNC(=O)[C@H](CCCN=C(N)N)n3cc(C[C@@H](C)CC)nn3)CC2)n1	x	-132	x	-10	-5
SMILES	Wee1 stabilizer	aSyn 5UTR inh	KLF5 inhibitor	Platelet DG rel	HIF act
COc1ccc(S(=O)(=O)N2CCOC23CCN(S(=O)(=O)c2cc(C)ccc2OC)CC3)cc1	x	5	x	22	0
Cn1ncc(Cl)c1C(=O)N1CCC(Cc2ccccc2)CC1	x	7	-42	-2	1
CCN(CC)S(=O)(=O)c1ccc(N/N=C(\C)c2ccncc2)nc1	x	15	16	3	-1
CC1=Nc2ccccc2/C1=C/c1nc(-c2ccc(C)s2)oc1O	7	-2	-1	-2	1
O=C1CC(Cc2ccc(Br)cc2)C(=O)N1c1ccccc1 (centres undefined)	x	-10	-23	-12	0
COc1ccccc1C(=O)Nc1ccc2c(c1)CCCN2C(=O)c1cccs1	x	-28	-14	25	0
